From PubChem
A selection: hits, their analogues and other compounds. The true share with any hit is near 7.3%.
Rab9 prom act – qHTS Assay for Rab9 Promoter Activators; Huh7 Rab9 promoter-luciferase reporter, luminescence, 24 h; Potency, µM (doses to about 9.22 µM), hits mostly activators; hit rate 2.8% among 320,000; AID 485297, 2010; note: nearly all actives have a fitted effect of over 60% in size
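Huh7 cells stably carrying Rab9 promoter–luciferase reporter, plated 1500 cells/well, compound added after 2 h and incubated 24 h at 37 °C; luciferase luminescence then read after 10 min with detection reagent.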
FLuc counter – qHTS profiling assay for firefly luciferase inhibitor/activator using purifed enzyme and Km concentrations of substrates (counterscreen for miR-21 project); Luciferin 4-monooxygenase (Photinus pyralis), P08659; purified FLuc, Km substrates, luminescence inhibition; Potency, µM (top dose mostly 57.5 µM), usual class: inhibitors; hit rate 6.9% among 360,000; AID 588342, 2011; note: nearly all actives have a fitted effect of over 55% in size
Target sequence (P08659 whole entry, looked up): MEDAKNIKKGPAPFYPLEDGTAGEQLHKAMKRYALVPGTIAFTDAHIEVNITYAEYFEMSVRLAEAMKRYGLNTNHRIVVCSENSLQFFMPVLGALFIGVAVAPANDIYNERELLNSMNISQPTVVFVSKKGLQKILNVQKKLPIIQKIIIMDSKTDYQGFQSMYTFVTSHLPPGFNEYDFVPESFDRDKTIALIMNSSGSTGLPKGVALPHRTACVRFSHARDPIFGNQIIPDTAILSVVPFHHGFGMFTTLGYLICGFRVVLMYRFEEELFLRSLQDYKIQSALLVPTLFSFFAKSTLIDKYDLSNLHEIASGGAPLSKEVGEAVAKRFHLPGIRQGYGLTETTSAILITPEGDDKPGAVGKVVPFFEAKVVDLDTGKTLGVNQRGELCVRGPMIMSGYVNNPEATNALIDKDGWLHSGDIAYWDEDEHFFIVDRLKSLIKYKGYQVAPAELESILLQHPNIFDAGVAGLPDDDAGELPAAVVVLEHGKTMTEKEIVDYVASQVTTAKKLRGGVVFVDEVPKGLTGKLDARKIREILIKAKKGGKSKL
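Purified P. pyralis luciferase, 10 nM final, with Km-level 10 uM D-luciferin and 10 uM ATP in 50 mM Tris acetate pH 7.5, 10 mM Mg acetate, 0.01% Tween-20, 0.05% BSA; 6-point qHTS titration about 60 µM downward; luminescence read.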
ELG1 genotox – qHTS screen for small molecules that induce genotoxicity in human embryonic kidney (HEK293T) cells expressing luciferase-tagged ELG1; HEK293T ELG1-luciferase reporter, luminescence, 16 h; Potency, µM (series often up to 46 µM), actives largely listed as activators; hit rate 1.3% among 330,000; note: nearly all actives have a fitted effect of over 60% in size
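Step 1: seed 2,000 HEK293T ELG1-luciferase cells per well. Step 2: add compound or DMSO, incubate 16 hr at 37 °C. Step 3: ONE-Glo, 30 min at room temperature, read luminescence.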
SMN2 splice enh – qHTS Assay for Enhancers of SMN2 Splice Variant Expression. hit rate 2.8% among 210,000. HEK293 SMN2-luciferase splicing reporter, luminescence, 30-36 h. Potency, µM (series often up to 46.1 µM), hits mostly activators; note: nearly all actives have a fitted effect of over 55% in size
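HEK293 cells carry an SMN2 […]–luciferase reporter in which exon 7 inclusion puts luciferase in frame. Cells were plated 10-12 h before compound addition, then incubated 30-36 h at 37C. ONE-Glo luminescence was read; sodium butyrate at 4.5 mM final served as control.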
NPC1 promoter act – qHTS Assay for NPC1 Promoter Activators; Huh7 NPC1 promoter luciferase reporter, 24 h; Potency, µM (titrated, usually from 9.22 µM), hits mostly activators; hit rate 2.4% among 320,000; AID 485313, 2010; note: nearly all actives have a fitted effect of over 60% in size
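Cells: Huh7 expressing luciferase under the NPC1 promoter, 1500/well. Seeded 2 h, compound added, incubated 24 h at 37 °C. Luciferase reagent, 10 min ambient, then luminescence.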
KinaseGlo FLuc – Counterscreen for Luciferase (Kinase-Glo TM) Inhibition | Kinase-Glo luciferase, ATP luminescence, 8 min | AID 1379, 2008 | Luciferin 4-monooxygenase (Photuris pensylvanica), Q27757 | hit rate 0.28% among 200,000 | Potency, µM (titrated, usually from 38.3 µM), usual class: inhibitors; note: nearly all actives have a fitted effect of over 60% in size
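Recombinant Kinase-Glo luciferase, 10 uM ATP (linear range), luciferin; imidazole pH 7.2 / KCl / MgCl2 / Tween / BSA buffer; 8 min RT; luminescence.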
A number is an active result; - = inactive; ? = inconclusive; . = no result given; ! = a repeat was not active. Calls come from the whole dose curve; as a rule, active = well fitted curve in the direction sought with a large enough effect; inconclusive = small, poorly fitted or top-dose-only effect, or another doubt; inactive = no such curve, though single readings can be large; an effect the other way counts as inactive or inconclusive.

SMILES | Rab9 prom act | FLuc counter | ELG1 genotox | SMN2 splice enh | NPC1 promoter act | KinaseGlo FLuc
CSc1ccc(/C=N/NC(=O)c2ccc(O)cc2)cc1 | 2.5µM | 4.8µM | ? | ? | ? | 13µM
O=C1NC(=S)S/C1=C/c1ccc(OC(=O)c2ccco2)cc1 | ? | 7.6µM | - | . | - | .
CCOc1ccc(C(=O)N/N=C/c2ccc(-c3ccc(S(=O)(=O)Nc4ncccn4)cc3)o2)cc1 | - | 19µM | - | - | - | -
Cn1cc(C(=O)NCc2ccccc2)c(=O)c2cc(S(=O)(=O)N3CCCCCC3)ccc21 | . | - | . | . | . | .
COc1ccc(Cl)cc1NC(=O)CCN1C(=O)c2ccccc2Sc2ncccc21 | . | - | . | . | . | .
COc1ccc(C2CC(c3ccc(Cl)cc3)=NN2C(C)=O)cc1 (configuration not stated) | ? | 24µM | - | . | ? | .
Cc1ccc(C(=O)CNc2ccc(C)cc2C)cc1 | - | 13µM | - | . | - | .
CC(C)C(=O)Nc1ccc(-c2nc3ncccc3o2)cc1 | 0.5µM | 4.3µM | ? | . | 0.5µM | .
COc1ccc(OCc2cc(C(=O)NCCc3ccccc3)no2)c(Cl)c1 | - | ? | - | . | - | .
CCOc1cc(/C=C/C(=O)c2ccc3c(c2)OCCO3)ccc1OCC(=O)N(C)C | - | ? | - | . | - | .
Cc1ccc(CSc2nc3ncccc3[nH]2)cc1 | 0.794µM | 2.39µM | - | 1.78µM | 0.562µM | ?
CCOC(=O)c1ccccc1NC(=O)CSc1ncc(CO)n1Cc1ccc(C)cc1 | . | - | . | . | . | .
CCOC(=O)c1cc(C(=O)Nc2ccccc2F)nn1C | 2µM | 8.5µM | 4.5µM | 13µM | 2.2µM | -
Cc1nc(-c2nc(-c3c(C(=O)NNC(=O)c4ccc(Cl)cc4)noc3C)cs2)cs1 | - | - | - | . | - | .
CC(C)c1c(C(=O)N/N=C/c2ccc(Cl)cc2Cl)nnn1-c1nonc1N | - | 6.01µM | - | . | - | .
Fc1c(F)c(F)c(CSc2nc3ccccc3[nH]2)c(F)c1F | - | ? | ? | - | - | -
O=C(COc1ccccc1Cl)NC(=O)NC1CCCCC1 | - | ? | - | . | - | .
COc1ccc(/C=C/C(=O)c2ccc(Cl)s2)cc1O | - | 1.1µM | ? | - | - | -
COc1cccc(-c2ccc3ncnc(NCc4cccc(F)c4)c3c2)c1 | - | - | . | . | - | .
O=C1CC(c2nc3ccccc3n2CCC2CCCCC2)CN1c1ccccc1Cl (configuration not stated) | . | - | . | - | . | .
Cn1cccc1C(=O)OCc1csc(-c2ccccc2)n1 | 1.1µM | 0.67µM | ? | 11µM | 2.5µM | ?
Cc1ccc(N(C)C(=O)CCS(=O)(=O)c2cc3c(cc2Cl)NC(=O)CO3)cc1 | - | 1.69µM! | - | . | - | .
Cc1cccn2c(Nc3ccccc3)c(-c3ccc(N4CCOCC4)cc3)nc12 | . | ? | . | - | . | .
COCCNC(=O)Cn1c(=O)c2cccn2c2ccc(F)cc21 | . | - | . | . | . | .
CC(=O)c1ccc(CCCCCCCCCC(=O)O)s1 | - | ? | - | - | - | -
SMILES | Rab9 prom act | FLuc counter | ELG1 genotox | SMN2 splice enh | NPC1 promoter act | KinaseGlo FLuc
Cc1nc(-c2ccc(Cl)cc2)sc1C1(C)CC(c2cccnc2)=NO1 (configuration not stated) | ? | 17µM | ? | . | ? | .
N/C(=N\OC(=O)c1cccc(Cn2cc(C(F)(F)F)ccc2=O)c1)c1ccc(Cl)cc1 | - | 15.1µM | - | . | - | .
CCN(CC(=O)Nc1ccc2c(c1)OCCO2)C(=O)/C=C/c1ccc(OC)c(OC)c1 | - | - | - | . | - | .
CC(C)(C)c1ccc(NC(=O)COC(=O)C2CCCC2)cc1 | - | 10.7µM | - | . | - | .
COc1ccc(-c2nnc(-c3ccc(OCC(C)C)cc3)o2)cc1 | - | ? | - | - | - | -
COc1ccc(-c2[nH]c(-c3ccc(C)cc3)nc2SCC(=O)NCC2CCCO2)cc1 (configuration not stated) | . | - | . | - | . | .
Nc1c(C(=O)C2CC2)sc2nc3c(cc12)CCC3 | ? | 8.5µM | ? | . | 2.5µM | -
COc1ccc2[nH]c(C(=O)N/N=C/c3ccccc3OC)cc2c1 | - | 19µM | - | . | - | .
